Data reported in PubChem BioAssay AID2778 (National Center for Advancing Translational Sciences (NCATS), 2010).
Inconclusive results are not listed. Entries that show only a call come without a potency. Calls of active or inactive are those of the source. The call rests on the fitted dose curve; in most records, active means well fitted inhibition curve with a large enough effect; inconclusive means small, poorly fitted or top-dose-only effect, or effect the other way; inactive means flat fitted curve, though single readings scatter.

These compounds were tested against Menin (Homo sapiens) (UniProt O00255) (assay: Confirmation of Inhibitors Targeting the Menin-MLL Interaction in MLL Related Leukemias: Confirmation in an HTRF (commercial TR-FRET) Assay using His-tagged menin and biotin-labeled MLL peptide). Settings: His-menin / biotin-MLL peptide binding; series mostly up to 126 µM.
Outline: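 HTRF: His6-menin (200 nM) and biotin-MLL-w.t. peptide (80 nM) preincubated 15 min, then compounds 1 hr at ambient, before Eu-cryptate anti-His (3.5 nM) and streptavidin-XL665 (10 nM) for 1 h; 50 mM Tris-HCl pH 7.5, 50 mM NaCl, 1 mM DTT, BSA.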
Potency means the concentration at half of the fitted maximal effect.

Sequence of Menin (Homo sapiens) (O00255 whole entry, looked up): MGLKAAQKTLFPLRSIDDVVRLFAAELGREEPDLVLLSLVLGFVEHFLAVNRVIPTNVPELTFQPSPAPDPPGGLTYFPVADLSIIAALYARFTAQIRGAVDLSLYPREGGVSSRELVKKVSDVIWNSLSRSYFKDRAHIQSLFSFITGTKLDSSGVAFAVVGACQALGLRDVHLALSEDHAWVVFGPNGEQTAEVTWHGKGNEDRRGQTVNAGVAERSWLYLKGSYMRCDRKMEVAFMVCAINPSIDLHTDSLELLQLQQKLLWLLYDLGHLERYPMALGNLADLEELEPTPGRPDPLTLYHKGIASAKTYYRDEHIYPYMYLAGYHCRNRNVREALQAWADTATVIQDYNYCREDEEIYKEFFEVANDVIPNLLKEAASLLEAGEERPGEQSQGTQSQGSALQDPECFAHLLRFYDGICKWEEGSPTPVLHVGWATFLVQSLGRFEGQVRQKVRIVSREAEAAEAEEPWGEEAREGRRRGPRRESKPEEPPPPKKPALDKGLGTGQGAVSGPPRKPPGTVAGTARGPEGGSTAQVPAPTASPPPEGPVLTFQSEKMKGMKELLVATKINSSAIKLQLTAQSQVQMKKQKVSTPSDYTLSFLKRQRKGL

Row | Structure (SMILES) | Potency
1 | Cc1c(CCOC(=O)CC23CC4CC(CC(C)(C4)C2)C3)sc[n+]1Cc1ccc([N+](=O)[O-])cc1 | inactive
2 | Cc1ccc(C2=NN(C(=O)c3ccccc3F)C(c3ccccc3F)C2)cc1 (stereo not given) | inactive
3 | COc1ccc(-c2csc(NC(=O)c3cc(-c4cccs4)nc4ccccc34)n2)c(OC)c1 | inactive
4 | O=C(/C=C/c1ccccc1)c1cccs1 | inactive
5 | CCCN(CCC)CCCNC(=S)Nc1ccc2nc(N3CCCC3)cc(C)c2c1 | inactive
6 | Cn1c(=O)[nH]c(=O)c2c1nc(Br)n2CCSc1nc2ccccc2o1 | inactive
7 | Cc1[nH]nc(-c2ccc(OCc3cnn(-c4ccccc4)c3)c(C)c2O)c1Oc1ccccc1 | inactive
8 | COC(=O)c1ccccc1NC1=C/C(=N\S(=O)(=O)c2ccc(C(=O)O)cc2)c2ccccc2C1=O | inactive
9 | N=C1c2ccccc2CN1c1ccc(N2CCOCC2)c(S(=O)(=O)Nc2ccc(Cl)cc2)c1 | 79.4 µM (active)
10 | O=C(NC(=S)N1CCCc2ccccc21)c1ccc([N+](=O)[O-])cc1 | inactive
11 | COc1cccc(-c2nn(-c3ccccc3)cc2/C=C\C(=O)c2cccs2)c1 | inactive
12 | CCOc1cc(CNCCc2ccc(S(N)(=O)=O)cc2)ccc1OCc1ccccc1 | 251 µM (active)
13 | CCCC(=O)Nc1cccc(NC(=O)c2ccc([N+](=O)[O-])cc2Cl)c1 | inactive
14 | Cc1ccc(/C=C2\SC(=S)N(CC(=O)Nc3ncc(Cc4ccccc4Cl)s3)C2=O)cc1 | inactive
15 | CCc1cc2c(N3CCN(c4nnc(CC)s4)CC3)ncnc2s1 | 25.1 µM (active)
16 | CC(c1ccccc1)c1nnc(NC(=O)Nc2ccccc2F)s1 (stereo not given) | inactive
17 | O=C(c1cc2c(=O)n3ccccc3nc2s1)N1CCOCC1 | inactive
18 | N=c1oc2ccccc2cc1-c1nc(-c2ccc(Cl)cc2)cs1 | inactive

Row | Structure (SMILES) | Potency
19 | Oc1ccc2ccccc2c1N=Nc1nccs1 | inactive
20 | O=C(CCC1CCCCC1)NCCN1C2=NC[C@H](Cc3ccc(O)cc3)N2C[C@H]1Cc1ccc(O)cc1 | inactive
21 | Cc1ccc(NC(=O)C(C)N2C(=O)c3ccccc3C2=O)c(C)c1 (stereo not given) | inactive
22 | Cc1ccc(C(C[N+](=O)[O-])c2c(C)[nH]n(-c3ccccc3)c2=O)cc1 (stereo not given) | inactive
23 | CC(=O)c1cccc(OCC(O)CNCC2COc3ccccc3O2)c1 (stereo not given) | inactive
24 | CC(=O)O[C@H]1CSC[C@H]1NC(=O)c1ccccc1 | inactive
25 | COc1ccc(CN2CCN(C(C)C(=O)N(C)Cc3cccc(F)c3)CC2)cc1OC (stereo not given) | inactive
26 | N#Cc1ccc(Cl)cc1NC(=O)CNCc1cccs1 | inactive
27 | CC(C)Cc1cc(C(=O)NCCCN2CCOCC2)no1 | inactive
28 | CC(=O)N1CCCc2cc(S(=O)(=O)N3CCCC(C(=O)N4CCN(c5ccccc5)CC4)C3)ccc21 (stereo not given) | inactive
29 | CCOc1ccc(C2Nc3ccc4ccccc4c3-c3c2c(=O)oc2ccccc32)cc1 (stereo not given) | inactive
30 | COc1ccc(C)cc1N(C(=O)c1snc(C(N)=O)c1N)C(C(=O)NC1CCCC1)c1ccc(F)cc1 (stereo not given) | inactive
31 | COC(=O)[C@H](C)NC(=O)c1cc2c(cn1)[nH]c1ccccc12 | 50.1 µM (active)
32 | COCC(=O)Nc1cccc2ccccc12 | inactive
33 | CCN1CCN(CC(=O)Nc2ccc(C(C)=O)cc2)CC1 | inactive
34 | CCOC(=O)c1cnc2ccc(OC)cc2c1Nc1ccc(N2CCN(C)CC2)cc1 | inactive
35 | COc1ccc(CN2CCC(Cc3ccccc3)CC2)c(C)c1C | inactive
